Compound activity (PubChem)
Compounds with a hit are over-represented: about 21% of the library has one in this group of screens.
TDP1 cell CPT = growth inhibition of DT40 Tdp1-/-;hTDP1 cells with camptothecin (screen for TDP1 inhibitors) | chicken DT40 Tdp1-/-;hTDP1 cells + 20 nM CPT, ATP luminescence, 48 h | Potency, µM (top dose mostly 46.2 µM), for inactives: top-dose activity change, negative = growth inhibition, most hits filed as inhibitors | actives 12% (n = 420,000) | AID 686979; also: potency is read from the fitted curve at half-maximal effect; nearly all actives have a fitted effect of over 55% in size
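Cell growth measured by CellTiter-Glo luminescence after a minimum 48 h, 37 C compound exposure with 20 nM CPT in Tdp1-knockout DT40 cells stably expressing hTDP1, seeded 400/well; qHTS titration format.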
ELG1 DNA repair = inhibitors of ELG1-dependent DNA repair in HEK293T cells; Potency, µM (top dose mostly 46.1 µM), inactives show at the highest dose activity change, negative = inhibition, usual class: inhibitors; AID 504467; actives 2.3% (n = 330,000); HEK293T ELG1-luciferase reporter, luminescence, 16 h; DNA damage induced by 5-fluorouridine; also: potency is read from the fitted curve at half-maximal effect; nearly all actives have a fitted effect of over 55% in size
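Reporter activity after DNA damage by 5-fluorouridine is monitored. Compound-treated cells incubate 16 hr at 37 °C, then ONE-Glo is added for 30 min before luminescence reading.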
Gal4-VP16 FLuc = Gal4-VP16 reporter inhibition counter-screen; Drosophila S2 Gal4-VP16 UAS-luciferase, luminescence, 20 h; Potency, µM (top dose mostly 53.6 µM), for the others: at the highest dose activity, negative = inhibition, actives largely listed as inhibitors; actives 3.5% (n = 310,000);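 also: Gal4-VP16 expression switched on by copper sulfate through the metallothionein promoter; potency is read from the fitted curve at half-maximal effect; nearly all actives have a fitted effect of over 50% in size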
DT40 TDP1 no CPT = qHTS for Inhibitors of human tyrosyl-DNA phosphodiesterase 1 (TDP1): qHTS in cells in absence of CPT. DT40 Tdp1-/- hTDP1 cells, no CPT, ATP luminescence, 48 h. Potency, µM (highest dose often 46.2 µM), for inactives: top-dose activity change, negative = growth inhibition, actives largely listed as inhibitors. actives 15% (n = 420,000). AID 686978, 2013; also: potency is read from the fitted curve at half-maximal effect; nearly all actives have a fitted effect of over 55% in size
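DT40 Tdp1-/-;hTDP1 cells, no CPT (DMSO vehicle only), 400 cells/well; compounds pin-transferred; ≥48 hr, 37 °C; CellTiter-Glo 30 min RT dark, luminescence read.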
IL-1B inflam inh = inflammasome signaling inhibition, IL-1 beta readout; THP-1 LPS/ATP IL-1B secretion, AlphaLISA, 16 h; active compounds read low; activity change, % at 57.5 µM; actives 4.7% (n = 360,000); AID 743279; in the data active = activity change below about -50%; inconclusive = mostly about -30% to -49%
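Secreted IL-1B measured by AlphaLISA bead assay after 16 h compound exposure of THP-1 cells; compounds (final up to 57.5 uM) added 1 h before LPS (250 ng/mL) and ATP (1.25 mM) stimulation; lower signal means less secretion.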
RORg inh = ROR gamma (mouse) transcription inhibition | P51450 | Drosophila S2 Gal4-RORgamma UAS-luciferase reporter, 20 h | Potency, µM (highest dose often 53.6 µM), inactives show at the top dose activity change, negative = inhibition, usual class: inhibitors | actives 5.4% (n = 310,000) | AID 2551; also: potency is read from the fitted curve at half-maximal effect; nearly all actives have a fitted effect of over 60% in size
Target sequence (P51450 whole entry, looked up, the tested form may be a part): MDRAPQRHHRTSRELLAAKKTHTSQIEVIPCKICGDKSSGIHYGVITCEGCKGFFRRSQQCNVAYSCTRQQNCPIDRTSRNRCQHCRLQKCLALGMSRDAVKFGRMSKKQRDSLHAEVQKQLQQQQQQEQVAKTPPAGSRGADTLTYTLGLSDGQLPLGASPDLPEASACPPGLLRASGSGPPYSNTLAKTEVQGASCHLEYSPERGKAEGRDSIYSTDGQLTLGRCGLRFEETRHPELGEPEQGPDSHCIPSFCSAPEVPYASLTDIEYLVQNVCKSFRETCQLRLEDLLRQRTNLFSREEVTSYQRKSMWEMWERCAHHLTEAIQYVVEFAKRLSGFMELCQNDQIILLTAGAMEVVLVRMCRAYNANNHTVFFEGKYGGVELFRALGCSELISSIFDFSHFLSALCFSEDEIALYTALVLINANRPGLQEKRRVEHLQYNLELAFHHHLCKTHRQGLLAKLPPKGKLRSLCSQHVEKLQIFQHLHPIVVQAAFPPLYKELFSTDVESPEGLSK
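Drosophila S2 cells stably expressing Gal4-DBD/mouse RORγ fusion under metallothionein promoter plus UAS-luciferase; compound 1 h, then 700 uM CuSO4 induction for 20 h at ambient temperature; inhibition read as reduced luminescence.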
* hit, by the source's call; i = inactive; ? = inconclusive; . = no result given; [ ] = remark or other dose. Unless noted, calls follow the shape of the dose curve; as a rule, active = well fitted curve in the direction sought with a large enough effect; inconclusive = small, poorly fitted or top-dose-only effect, or another doubt; inactive = no such curve, though single readings can be large; an effect the other way counts as inactive or inconclusive. % is scaled to controls: 0 for no effect and ±100 for the full control effect.

SMILES	TDP1 cell CPT	ELG1 DNA repair	Gal4-VP16 FLuc	DT40 TDP1 no CPT	IL-1B inflam inh	RORg inh
COc1ccc(-c2nc3ccc(Cl)cn3c2Cc2ccsc2)cc1OC	?	.	.	?	-23	.
COc1cc(CNc2ccc3[nH]c(=O)[nH]c3c2)ccc1OCc1ccc(Cl)cc1	?	?	?	?	-2	2.8µM*
CCOc1ccccc1NC(=O)c1ccc2c(O)c(S(=O)(=O)c3ccccc3)c(=O)[nH]c2c1	1%	.	.	-1%	-3	.
O=C(COC(=O)/C=C/c1cccs1)Nc1nc(-c2ccccc2)cs1	16µM*	?	?	13µM*	-13	?
COC(=O)CN(c1ccccc1[N+](=O)[O-])S(=O)(=O)c1ccccc1	15%	19%	3%	3%	15	-5%
CCOc1ccc(S(=O)(=O)Nc2ccc(C(=O)NCC(c3ccccc3)N(C)C)cc2)cc1 (configuration not stated)	0%	-4%	.	3%	0	.
C=CCNC(=S)N1N=C(c2ccco2)CC1c1ccco1 (configuration not stated)	-10%	.	.	-28%	1	.
COc1ccc(Cc2nnc(NC(=O)Nc3cccc(OC)c3)s2)cc1	3%	12%	-2%	-15%	44	-35%
O=C(NCCCN1CCOCC1)c1cccc(NS(=O)(=O)c2ccc(Br)cc2)c1	-3%	-5%	.	8%	7	.
Cc1ccc(-c2nc(SCC(=O)Nc3cc(C)on3)c3c(=O)n(C)c(=O)n(C)c3n2)cc1	12µM*	-21%	-37%	15µM*	0	-1%
CCCCCC(=O)N1C[C@@H](O)[C@H](n2cc(C3CC3)nn2)C[C@@H]1c1ccccc1	?	.	.	16µM*	45	.
Cc1cc(C)nc(SCC(=O)N/N=C/c2cccc([N+](=O)[O-])c2)n1	18µM*	14%	-13%	23µM*	6	-29%
COP1(=O)CC(O)C(O)C(COCc2ccccc2)O1 (configuration not stated)	.	.	-6%	.	.	-17%
CCN(CC)CCn1c2c(c(SCC(=O)Nc3cc(OC)cc(OC)c3)nc1=O)CCC2	-21%	-13%	.	-30%	-17	.
CC(C)(C)NC(=O)Nc1ccc(Cn2cc(C(F)(F)F)ccc2=O)cc1	21µM*	-12%	1%	?	14	2%
c1ccc(CCNCCCOc2cccc3ccccc23)cc1	-25%	-16%	-10%	?	-101*	-2%[1.91 µM]
O=C1[C@H](Cc2ccccc2)NCC=CC[C@@H](c2ccc(Cl)cc2)N1Cc1ccc(Cl)cc1	?	.	.	?	-60*	.
O=S(=O)(c1cccs1)N1CCN(CCOc2ccc(Cl)cc2)CC1	?	-18%	.	?	-59*	.
O=C(Cc1ccc(F)cc1)Nc1cc(S(=O)(=O)N2CCOCC2)ccc1N1CCCCC1	?	.	.	23µM*	20	.
COc1ccc(CCNC(=O)c2ccc(N3CCCCS3(=O)=O)cc2)cc1OC	-9%	7%	8%	8%	4	5%
CN(C)C(=O)CCC(=O)N1CCCC(C(=O)c2ccc(C(F)(F)F)cc2)C1 (configuration not stated)	?	-4%	7%	26µM*	0	4%
Cc1ccc(C)c(S(=O)(=O)c2cn(C)c3cc(N4CCCCC4C)c(F)cc3c2=O)c1 (configuration not stated)	21µM*	.	.	21µM*	.	.
CCN(CC)CC(=O)c1c(N)n(Cc2ccccc2)c(=O)n(C)c1=O	6%	8%	4%	1%	-9	3%
CC1CCCN(C(=O)c2cccc(S(=O)(=O)NCc3ccccc3)c2)C1 (configuration not stated)	?	.	.	?	35	.
CCn1c(SCC(=O)Nc2nc(-c3ccc(C)cc3)cs2)nnc1-c1ccccc1	?	26µM*	17%	18µM*	-55*	31%
SMILES	TDP1 cell CPT	ELG1 DNA repair	Gal4-VP16 FLuc	DT40 TDP1 no CPT	IL-1B inflam inh	RORg inh
Cc1ccc(S(=O)(=O)C(CNC(=O)C(=O)NCc2ccc(Cl)cc2)c2ccco2)cc1 (configuration not stated)	-3%	.	.	-14%	.	.
COc1ccc(C(CNC(=O)CNC(=O)c2cccc(F)c2)N2CCOCC2)cc1 (configuration not stated)	6%	.	.	-7%	-6	.
C[N+](C)(C)C(Cc1ccccc1)C(=O)[O-] (configuration not stated)	6%	7%	-6%	-10%	2	5%
COc1ccc(CN2CCN(CCc3ccccc3)C(CCO)C2)c(Cl)c1OC (configuration not stated)	?	-5%	2%	?	25	-7%
C[C@H](CO)N1C[C@H](C)[C@@H](CN(C)S(=O)(=O)c2ccccc2F)OCc2cnnn2CCCC1=O	-4%	.	.	-26%	1	.
CCCCN1C(=O)C(CC(=O)NCCCCc2ccccc2)CC(C(=O)N2CCCCCC2)=C1C (configuration not stated)	18µM*	.	.	18µM*	0	.
Cc1cccc(Nc2ncnc3onc(-c4ccc(F)cc4)c23)c1C	?	11%	-5%	?	12	-13%
C=C1C(=O)OC2C1CCC(C)=C1C(=O)C3OC3(C)C12 (configuration not stated)	0.058µM*	.	.	0.18µM*	-104*	.
Cn1c(-c2ccc(F)cc2)cnc1NCc1ccc(C#N)cc1	?	2%	1%	16µM*	-15	-10%[10 µM]
Cc1ccc(S(=O)(=O)N2CCN(Cc3cc(=O)n4nc(-c5ccccc5Cl)sc4n3)CC2)cc1	-2%	.	.	-17%	.	.
COc1ccc2c(c1)OC(=O)CC2c1ccc2c(c1)OCO2 (configuration not stated)	.	.	-4%	.	.	0%
CC(C)Oc1ccc(CNC(=O)c2cc(S(=O)(=O)N3CCOCC3)cn2C)cc1	14%	13%	2%	17%	38	15%
CN(CC(=O)Nc1cccc(F)c1)C(=O)CCCc1nc2ccccc2c(=O)[nH]1	?	14%	.	-5%	12	.
COc1ccc2cc(C)c3nnc(SCC(=O)Nc4nc(-c5ccc(F)cc5)cs4)n3c2c1	21µM*	?	-3%	23µM*	8	17%
Cc1ccc(C2C3=C(CCCC3=O)Nc3c2c(C)nn3-c2ccccn2)o1 (configuration not stated)	.	3%	0%	.	.	-45%
CC(C)N(C(=O)[C@H]1C[C@H](CC(=O)NCc2ccco2)C(=O)N2CCc3c([nH]c4cc(-c5ccco5)ccc34)[C@]12C)C(C)C	?	-29%	.	?	?	.
O=S(=O)(c1ccccc1)N1CCN=C1SCc1cccc(Cl)c1	?	13%	14%	21µM*	0	-3%
N#Cc1ccc(-c2cccc3nccn23)cc1	-5%	.	.	-13%	0	.
CCn1c(SCc2ccccc2F)nc(=O)c2c(C(=O)OC)cc(C3CC3)nc21	16µM*	.	.	?	.	.
